The record followed here is the supplement of paper PMC11150407.

One may read the cell viability as a read-out of living cells in per cent, often relative to untreated cells.

Structures can show the parent of a compound that is named as a salt. The campaign covered roughly 2,100 compounds. About 180 (8.6%) showed an effect of 50% or more. Only a selection was taken, and strong results are over-represented in it overall.

The subject of this assay is MOLM1 and UCSD/AML1 (averaged). Briefly: cell viability relative to DMSO control (POC); higher = less growth inhibition. The following applies: 1 µM; 72 h. The procedure: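 Primary viability screen in the 3q26 EVI1-high AML cell lines MOLM1 and UCSD/AML1 (1.5e3 cells/well, 384-well), compounds at 1 uM for 72 h. ATP CellTiter-Glo read-out given as percent of viable cells over DMSO control (POC), averaged over duplicates. DMSO was the negative control and 5 uM etoposide the positive control. This mapping covers the MicroSource Spectrum and Selleck anticancer libraries (drug names).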
Regarding `CC(C)C[C@@H]1NC(=O)[C@H](CCCN)NC(=O)[C@H](C(C)C)NC(=O)[C@H](Cc2ccc(O)cc2)N[C@@H](CCC(=O)O)C(=O)N[C@@H](CC(N)=O)C(=O)[C@@H](Cc2ccccc2)NC(=O)[C@H](Cc2ccccc2)NC(=O)[C@@H]2CCCN2C(=O)[C@@H](Cc2ccccc2)NC1=O`, the cell viability was found to be 13%. Turning to `CC[C@H](C)[C@H](N)C1=N[C@H](C(=O)N[C@@H](CC(C)C)C(=O)N[C@H](CCC(=O)O)C(=O)N[C@H](C(=O)N[C@H]2CCCCNC(=O)[C@H](CC(N)=O)NC(=O)[C@@H](CC(=O)O)NC(=O)[C@H](Cc3cnc[nH]3)NC(=O)[C@@H](Cc3ccccc3)NC(=O)[C@H]([C@@H](C)CC)NC(=O)[C@@H](CCCN)NC2=O)[C@@H](C)CC)CS1`, the cell viability is 94.8%.

For the molecule `CC1=C(CCC(=O)O)c2cc3[nH]c(cc4nc(cc5[nH]c(cc1n2)c(C)c5C(C)O)C(C)=C4C(C)O)c(C)c3CCC(=O)O` (stereo not given), the cell viability stood at 107%. With `COc1cc(O)c2c(c1)C(=O)c1cc(C)cc(O)c1C2=O` the figure was 94.9%; with `O=C(/C=C/c1ccc(O)c(O)c1)O[C@H](Cc1ccc(O)c(O)c1)C(=O)O`, 104%. The same measure for `CNC(=O)c1cc(Oc2ccc(NC(=O)Nc3cc(C(C)(C)C)nn3-c3ccc4ncccc4c3)c(F)c2)ccn1` [DCC-2036 (Rebastinib)]: 24.6%.

For `CNC(=O)c1cc(Oc2ccc(NC(=O)Nc3ccc(Cl)c(C(F)(F)F)c3)c(F)c2)ccn1` [Regorafenib (BAY 73-4506)], the cell viability came to 28.9%. `Cc1ccc(-n2nc(C(C)(C)C)cc2NC(=O)Nc2ccc(OCCN3CCOCC3)c3ccccc23)cc1` [BIRB 796 (Doramapimod)]: the cell viability is 85.1%.

For `CNC(=O)c1cc(Oc2ccc(NC(=O)Nc3ccc(Cl)c(C(F)(F)F)c3)cc2)ccn1` [Sorafenib (Nexavar)], the cell viability turned out to be 59.7%. With `Cc1cc(OC(=O)c2c(C)cc(O)cc2O)cc(O)c1C(=O)O` the figure was 103%. As to `Nc1ccccc1C(=O)CC(N)C(=O)O` (stereo not given), the cell viability amounted to 98.1%.

For `CC(C)=CCC[C@@H](C)[C@@H]1CC[C@]2(C)C3=C(CC[C@@]12C)[C@@]1(C)CC[C@H](O)C(C)(C)[C@@H]1CC3`, the cell viability was 97.6%. On to `COc1cc(OC)c2ccc(=O)oc2c1`, for which the cell viability came to 99.1%. With `COc1cc(OC)c2c(c1Cl)O[C@@]1(C(=O)CC(=O)C[C@H]1C)C2=O` the figure was 102%. The same measure for `Cc1ccc(C(=O)Nc2ccc(CN3CCN(C)CC3)c(C(F)(F)F)c2)cc1C#Cc1cnc2cccnn12`: 4.31%.

`CS(=O)(=O)N1CCN(Cc2cc3nc(-c4cccc5[nH]ncc45)nc(N4CCOCC4)c3s2)CC1` [Pictilisib (GDC-0941)]: the cell viability turned out to be 51.1%.

For `CC1(C)C(=O)C=C[C@]2(C)[C@H]3CC[C@@]4(C)[C@H](c5ccoc5)OC(=O)[C@H]5O[C@]54[C@]3(C)C(=O)C[C@@H]12`, the cell viability was found to be 84.7%. Consider `COc1ccc2c(c1)O[C@H]1c3ccc(OC)cc3OC[C@@H]21`, for which the cell viability came out at 105%. The same measure for `Cc1cc2c(F)c(Oc3ncnn4cc(OC[C@@H](C)O)c(C)c34)ccc2[nH]1`: 89.6%. For the molecule `Oc1cc(O)c2c(c1)O[C@H](c1ccc(O)c(O)c1)[C@H](O)C2`, the cell viability came out at 96.7%. Consider `O=C(Nc1cccnc1)N1CCC(Cc2cccc(Oc3ccc(C(F)(F)F)cn3)c2)CC1`, for which the cell viability is 56.7%. Take `O=C(/C=C/c1cccnc1)NCCCCC1CCN(C(=O)c2ccccc2)CC1`: the cell viability was 12%. `O=C(O)c1cccnc1`: the cell viability is 95%.

On to `COc1c(O)cc(O)cc1O`, for which the cell viability came to 98.8%. `O=C(O)CC[C@H]1CC[C@@](c2cc(F)ccc2F)(S(=O)(=O)c2ccc(Cl)cc2)CC1`: the cell viability came to 71%. As to `Cc1cccc2c3c(ccc12)C1=C(C(=O)C3=O)[C@@H](C)CO1`, the cell viability was determined as 98.4%. `CC1(C)CCC(c2ccc(Cl)cc2)=C(CN2CCN(c3ccc(C(=O)NS(=O)(=O)c4ccc(N[C@H](CCN5CCOCC5)CSc5ccccc5)c(S(=O)(=O)C(F)(F)F)c4)cc3)CC2)C1` [ABT-263 (Navitoclax)]: the cell viability stood at 6.23%.

As for `CN(C)CC[C@H](CSc1ccccc1)Nc1ccc(S(=O)(=O)NC(=O)c2ccc(N3CCN(Cc4ccccc4-c4ccc(Cl)cc4)CC3)cc2)cc1[N+](=O)[O-]`, the cell viability is 32.3%.

`NC1(C(=O)O)CCC1`: the cell viability is 102%. For the molecule `OC[C@H]1O[C@@](CO)(O[C@H]2O[C@H](CO)[C@@H](O)[C@H](O)[C@H]2O)[C@@H](O[C@H]2O[C@H](CO)[C@@H](O)[C@H](O)[C@H]2O)[C@@H]1O`, the cell viability worked out at 103%. `CC(C)=CCc1c(O)cc2occ(-c3ccc4c(c3)OCO4)c(=O)c2c1O`: the cell viability amounted to 100%. Turning to `C[C@@H]1CC[C@H]2[C@](C)(CO)[C@@H](O)CC[C@]2(C)[C@@]12CC[C@@](CO)(CCO)O2`, the cell viability is 89.3%. In the case of `C[C@@H]1O[C@@H](O[C@H]2[C@H](Oc3cc(O)c4c(=O)cc(-c5ccc(O)cc5)oc4c3)O[C@H](CO)[C@@H](O)[C@@H]2O)[C@H](O)[C@H](O)[C@H]1O`, the cell viability was 110%. As for `Sc1nc2ccccc2s1`, the cell viability was 115%. With `C=CC(C)(O)CCC1C(=C)CC(O)C2C(C)(C)CCCC12C` (stereo not given) the figure was 105%; with `CC[C@]1(O)C[C@@H]2CN(CCc3c([nH]c4ccccc34)[C@@](C(=O)OC)(c3cc4c(cc3OC)N(C)[C@H]3[C@@](O)(C(=O)OC)[C@H](OC(C)=O)[C@]5(CC)C=CCN6CC[C@]43[C@@H]65)C2)C1` [Vinblastine], 8.43%; with `CC[C@]1(O)C[C@@H]2CN(CCc3c([nH]c4ccccc34)[C@@](C(=O)OC)(c3cc4c(cc3OC)N(C)[C@H]3[C@@](O)(C(=O)OC)[C@H](OC(C)=O)[C@]5(CC)C=CCN6CC[C@]43[C@@H]65)C2)C1`, 7.14%. As to `CC[C@]1(O)C[C@H]2CN(CCc3c([nH]c4ccccc34)[C@@](C(=O)OC)(c3cc4c(cc3OC)N(C=O)[C@H]3[C@@](O)(C(=O)OC)[C@H](OC(C)=O)[C@]5(CC)C=CCN6CC[C@]43[C@@H]65)C2)C1` [Vincristine Sulfate], the cell viability amounted to 7.83%.

As for `CC[C@]1(O)C[C@H]2CN(CCc3c([nH]c4ccccc34)[C@@](C(=O)OC)(c3cc4c(cc3OC)N(C=O)[C@H]3[C@@](O)(C(=O)OC)[C@H](OC(C)=O)[C@]5(CC)C=CCN6CC[C@]43[C@@H]65)C2)C1`, the cell viability is 11.3%. `COc1ccc2c(=O)c(-c3ccc(O)cc3)coc2c1`: the cell viability turned out to be 84.7%. The same measure for `CC(C)c1c(O)ccc2c1CC[C@H]1C(C)(C)CCC[C@]21C`: 90.4%. The same measure for `COC(=O)C(O)c1ccccc1` (stereo not given): 106%. Turning to `O=c1cc(-c2ccc(O)cc2)oc2cc(O[C@@H]3O[C@H](CO)[C@@H](O)[C@H](O)[C@H]3O[C@@H]3OC[C@](O)(CO)[C@H]3O)cc(O)c12`, the cell viability amounted to 119%. In the case of `COc1ccc2c(=O)c(CC(=O)O)coc2c1`, the cell viability was determined as 98.6%. For `N=C(N)NC(=N)Nc1ccccc1`, the cell viability was found to be 99.7%. In the case of `O=C(O)c1nc2cc(Cl)c(Cl)cc2nc1O`, the cell viability was found to be 98.3%. Take `CC(C)CCC[C@@H](C)[C@H]1CC[C@H]2[C@@H]3CC[C@H]4C[C@H](O)CC[C@]4(C)[C@H]3CC[C@]12C`: the cell viability came to 110%. Regarding `Cc1ccc(S(=O)(=O)C=CC#N)cc1`, the cell viability is 1.01%.

On to `Cc1ccc(O)c([C@H](CCN(C(C)C)C(C)C)c2ccccc2)c1`, for which the cell viability stood at 92.5%. For the molecule `C=CC[S+]([O-])C[C@H](N)C(=O)O` (mixture of isomers), the cell viability was 89.6%.

Consider `CCN(CC)C(=S)SSC(=S)N(CC)CC`, for which the cell viability is 5.82%. As to `CCN(CC)C(=S)SSC(=S)N(CC)CC` [Disulfiram (Antabuse)], the cell viability was determined as 1.33%. On to `CC1=CC(=O)[C@H]2C(C)(C)CCC[C@]2(C)[C@@]1(O)CCc1ccoc1`, for which the cell viability turned out to be 110%.

Turning to `COC(=O)CC[C@@H](C)[C@H]1CC[C@H]2[C@@H]3[C@H](O)C[C@@H]4C[C@H](O)CC[C@]4(C)[C@H]3C[C@H](O)[C@]12C`, the cell viability came out at 95.2%. Regarding `C[C@@H]1CCN(C(=O)CC#N)C[C@@H]1N(C)c1ncnc2[nH]ccc12`, the cell viability worked out at 72.1%.

As to `O=C(O)c1cc(-c2ccc(F)cc2F)ccc1O`, the cell viability was 112%. As for `CNC(=O)c1ccccc1Sc1ccc2c(/C=C/c3ccccn3)n[nH]c2c1` [Axitinib], the cell viability was 19.1%.

With `C[C@H]1CC2C3CCC4=CC(=O)C=C[C@]4(C)[C@@]3(F)[C@@H](O)C[C@]2(C)[C@@]1(O)C(=O)COP(=O)(O)O` (stereo not given in full), the cell viability worked out at 72.3%.

As for `COc1c(-c2coc3cc4c(cc3c2=O)CC(OC(C)=O)C(C)(C)O4)ccc2c1C=CC(C)(C)O2` (stereo not given), the cell viability is 88.7%. With `Fc1cc(-c2cccc3ncc(-c4cnn(C5CCNCC5)c4)nc23)cc(F)c1CN1CCOCC1`, the cell viability turned out to be 24.6%. Regarding `CCC(C(N)=O)c1ccccc1` (stereo not given), the cell viability amounted to 109%. Regarding `COc1cc(O)ccc1C(C)=O`, the cell viability was 97.9%. The same measure for `CC(C)=CCC1=C(O)C(=O)c2ccccc2C1=O`: 118%; for `N[C@@H](CSCSC[C@H](N)C(=O)O)C(=O)O`: 99.3%. Consider `CS(=O)(=O)c1cccc(CNc2nc(Nc3ccc4c(c3)CCC(=O)N4)ncc2C(F)(F)F)c1`, for which the cell viability is 83.3%.

As for `CC(=O)NCC(=O)N1[C@@H]2CC[C@H]1c1ccc(Nc3ncc(C(F)(F)F)c(NC4CCC4)n3)cc12`, the cell viability was determined as 20.2%.

As for `CN(c1ncccc1CNc1nc(Nc2ccc3c(c2)CC(=O)N3)ncc1C(F)(F)F)S(C)(=O)=O`, the cell viability is 58.6%. Turning to `CC(=O)/C=C\[C@@H]1[C@@]2(C)CCCC(C)(C)C2CC[C@@]1(C)O` (stereo not given in full), the cell viability came to 99.2%. The same measure for `COc1cc2c(cc1OC)-c1c(oc3cc(O)cc(O)c3c1=O)CO2`: 103%; for `COC1=C(O)C(=O)c2c(cc3oc(C(C)=O)c(O)c3c2O)C1=O`: 86.8%; for `CCCCC(=O)Oc1ccccc1C(=O)O`: 115%. `COC(=O)C[C@H]1C(C)(C)[C@@H](OC(C)=O)[C@@H]2CC3C4CC(=O)O[C@@H](c5ccoc5)[C@]4(C)CCC3[C@@]1(C)C2=O` (stereo not given in full): the cell viability is 88.1%. For the molecule `CCCCOc1ccc(C(=O)CCN2CCCCC2)cc1`, the cell viability turned out to be 104%. As for `Cc1cnc(Nc2ccc(OCCN3CCCC3)cc2)nc1Nc1cccc(S(=O)(=O)NC(C)(C)C)c1`, the cell viability came to 13%. The same measure for `CC1(C)[C@@H](O)CC[C@]2(C)[C@H]3C(=O)C=C4[C@@H]5C[C@@](C)(C(=O)O)CC[C@]5(C)CC[C@@]4(C)[C@]3(C)CC[C@@H]12`: 95.5%.
